This is an account of results in PubChem BioAssay (NCI).

About 83,000 compounds went through this panel and 20% of them were active in at least one assay; those are over-represented in the sample as a whole.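 96-well plates, one dose, 48 hours. Percent growth reported; active if below 10.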 Unmarked numbers belong to inactive results. Active and inactive are the calls of the source.

Among the test systems are T-47D breast; BT-549 breast; MDA-MB-435 melanoma; SW-620 colon; MCF7 breast; HCC-2998 colon; KM12 colon; HCT-116 colon.
Assay in all cases: NCI-60 one-dose screen, 48 h (100 = growth as untreated, 0 = no growth, -100 = all killed)
Settings in all cases: 10 µM unless noted

Take `CCOC(=O)c1nnn(-c2ccccc2)c1C1=CN(C)CCC1`: the growth with T-47D breast was 93.3%; with BT-549 breast, 99.4%; in the assay on MDA-MB-435 melanoma, 105%; in the assay on SW-620 colon, 101%; with MCF7 breast, 92.9%; with HCC-2998 colon it was 95.9%. In addition, the growth with KM12 colon is 99.9%.
Take `C=CCOc1cccc(/C=C2\SC(=Nc3ccc(O)cc3)NC2=O)c1`: the growth is 60.9% with T-47D breast; -16.3% (active) in the assay with BT-549 breast; -45.2% (active) in the assay on MDA-MB-435 melanoma; 23.4% in the assay on SW-620 colon; 7.91% (active) with MCF7 breast; 10.6% with HCC-2998 colon. For the same molecule, the growth in the assay with KM12 colon was 6.22% (active).
With `COc1ccc(C2CC(c3ccc4ccccc4c3)=NN2c2nc(O)c(C3=c4cc(Cl)ccc4=NC3=O)s2)cc1` (centres undefined), the growth in the assay with T-47D breast is -79.9% (active); in the assay with BT-549 breast, -26% (active); in the assay on MDA-MB-435 melanoma it was -64.6% (active); with SW-620 colon, -42.4% (active); in the assay on MCF7 breast, -22.4% (active); in the assay with HCC-2998 colon it was -54.1% (active). For the same molecule, the growth in the assay with KM12 colon was -59.3% (active).
As to `COc1cc(-c2cc(-c3ccc(Nc4nc(Nc5ccccc5)nc(Nc5ccc(Cl)cc5)n4)cc3)nc(N)n2)cc(OC)c1OC`, the growth in the assay with T-47D breast was 38.4%; in the assay with BT-549 breast, 71.1%; with MDA-MB-435 melanoma, 63.5%; with SW-620 colon it was 87.2%; in the assay on HCT-116 colon, 34.9%; in the assay with HCC-2998 colon, 58.2%. For the same molecule, the growth in the assay with KM12 colon was 52.4%.
Take `O=[N+]([O-])c1cccc(/C=C/c2ccccn2)c1`: the growth in the assay with T-47D breast is 37.9%; with BT-549 breast, 64.8%; in the assay with MDA-MB-435 melanoma, 98.4%; with SW-620 colon it was 47.7%; in the assay with HCT-116 colon it was 39.6%; in the assay with HCC-2998 colon, 62.2%. In the assay on KM12 colon, the growth is 65.9%.
Consider `COc1ccc(/C=C2\COc3ccc(O)cc3C2=O)cc1OC`, for which the growth in the assay on T-47D breast is 73%; in the assay on BT-549 breast, 75.7%; in the assay with MDA-MB-435 melanoma it was 24.4%; in the assay on MCF7 breast it was 27.3%; with HCT-116 colon it was 11.7%; in the assay with HCC-2998 colon it was 121%. Moreover, in the assay on KM12 colon, the growth is 20.2%.
As to `O=C1Nc2ccccc2/C1=N/N=C/c1ccc(OC2OC(CO)C(O)C(O)C2O)cc1` (centres undefined), the growth with T-47D breast was 105%; with BT-549 breast, 109%; in the assay with MDA-MB-435 melanoma it was 106%; in the assay with MCF7 breast it was 103%; in the assay on HCT-116 colon, 107%; in the assay on KM12 colon, 110%.
As to `CCCCCOC(=O)c1cccc(NC(=O)CN(CC)CC)c1`, the growth is 91.9% with T-47D breast; 72.6% in the assay with BT-549 breast; 101% in the assay on MDA-MB-435 melanoma; 103% in the assay on MCF7 breast; 74.9% with HCT-116 colon; 98.9% with HCC-2998 colon. Moreover, the growth with KM12 colon was 104%.
`CSc1ncc(C)c(Nc2ccc(Cl)cc2)n1`: the growth with T-47D breast was 119%; with BT-549 breast, 87.1%; in the assay with MDA-MB-435 melanoma it was 106%; with SW-620 colon, 102%; with HCT-116 colon, 94.2%; in the assay with HCC-2998 colon, 113%. Also, the growth in the assay with KM12 colon is 100%.
In the case of `CCN(CC)c1ccc(Nc2ccc(CC(=O)c3ccccc3)cc2)cc1`, the growth is 74.3% in the assay on T-47D breast; 82.4% in the assay with BT-549 breast; 80.2% with MDA-MB-435 melanoma; 89.9% with SW-620 colon; 82.4% in the assay with HCT-116 colon; 94.9% in the assay with HCC-2998 colon. Besides, the growth with KM12 colon was 74.9%.
`COc1ccc(-c2cn(-c3cccc(C(=O)/C=C/c4cc(OC)c(OC)c(OC)c4)c3)c(=O)[nH]2)cc1`: the growth in the assay on T-47D breast was -9.54% (active); in the assay with BT-549 breast, 139%; in the assay on MDA-MB-435 melanoma, -9.22% (active); in the assay with SW-620 colon, -50.7% (active); with KM12 colon, -62.6% (active).
As for `CCNCCNc1cc(-c2ccc(C(F)(F)F)cc2)c(C#N)c2nc3cc(Cl)c(Cl)cc3n12`, the growth in the assay on T-47D breast was -53.2% (active); in the assay with BT-549 breast, -2.28% (active); in the assay with MDA-MB-435 melanoma, -92.6% (active); with MCF7 breast, -70.6% (active); with HCT-116 colon it was -88.3% (active); in the assay with KM12 colon it was -77.7% (active).
As to `CCOC(=O)Cc1csc2nc(-c3ccccc3)nn12`, the growth with T-47D breast is 92.9%; in the assay with BT-549 breast it was 127%; with MDA-MB-435 melanoma, 113%; in the assay on MCF7 breast it was 96.5%; with HCT-116 colon, 98.2%; with HCC-2998 colon it was 103%. In addition, the growth in the assay with KM12 colon is 105%.
For the molecule `CNCCNc1nc2ccccc2c2c(=O)c3cc(F)ccc3oc12`, the growth with T-47D breast was 96.1%; in the assay on BT-549 breast, 69.9%; with SW-620 colon, 33.6%; in the assay with MCF7 breast, 45.2%; in the assay on HCT-116 colon, 27.2%; in the assay with HCC-2998 colon, 71.2%. The growth with KM12 colon was 41.8%.
For the molecule `Cc1nc(Nc2ccc(N)cc2)c2ccccc2n1`, the growth was 101% with T-47D breast; 104% with BT-549 breast; 64.6% in the assay on MDA-MB-435 melanoma; 75.8% in the assay with MCF7 breast; 95.3% in the assay on HCT-116 colon; 104% in the assay with HCC-2998 colon. In the assay with KM12 colon, the growth is 98.3%.
`C=CCN1C(=O)[C@]2(SC1=S)[C@H](c1cccc(Cl)c1)CN(C)[C@]21C(=O)NC2C=CC(Cl)=C[C@H]21` (some centres undefined): the growth with T-47D breast was 15.6%; with BT-549 breast, 34.1%; in the assay with MDA-MB-435 melanoma, 55.1%; in the assay with MCF7 breast, 16.9%; in the assay with HCT-116 colon it was 33.4%; with HCC-2998 colon, 78.2%. Also, the growth in the assay with KM12 colon is 64.1%.
For `O=C(NCCOCCOCCOCCNC(=O)c1cc2c(o1)C(=O)c1ccccc1C2=O)NC12CC3CC(CC(C3)C1)C2`, the growth in the assay on T-47D breast was 9.45% (active); in the assay on BT-549 breast, -84.9% (active); with MDA-MB-435 melanoma, -95.9% (active); in the assay with SW-620 colon it was -8.88% (active); with HCT-116 colon, 3.1% (active); in the assay on HCC-2998 colon it was -67.6% (active). In the assay with KM12 colon, the growth is -1.07% (active).
`COc1ccc(C2CC(c3cnccn3)=NN2)cc1OC` (centres undefined): the growth in the assay on T-47D breast was 98.7%; in the assay with BT-549 breast, 83.1%; with MDA-MB-435 melanoma it was 117%; in the assay on MCF7 breast, 92.8%; with HCT-116 colon it was 85.7%; with HCC-2998 colon it was 99.4%. For the same molecule, in the assay on KM12 colon, the growth is 109%.
For `COC(=O)/C(=C\c1ccc(OC)cc1)C(=O)N1c2ccccc2Sc2ccccc21`, the growth in the assay on T-47D breast was 48.4%; in the assay with BT-549 breast, -45.7% (active); in the assay on MDA-MB-435 melanoma, -57.8% (active); in the assay with HCT-116 colon it was 23.3%; with HCC-2998 colon, 86.8%; with KM12 colon, 36.1%.
Regarding `CN(CCCCCCCCNc1ccnc2ccccc12)Cc1ccc(-c2ccc(-c3ccc(C#N)cc3)s2)cc1`, the growth in the assay on T-47D breast was -33.6% (active); in the assay with BT-549 breast, -30.1% (active); in the assay on MDA-MB-435 melanoma, -91.6% (active); with SW-620 colon, -76.3% (active); in the assay with HCT-116 colon, -86.5% (active); with HCC-2998 colon it was -89.6% (active). The growth in the assay with KM12 colon was -68.6% (active).
Turning to `CCCCNCC(=O)Nc1ccc(C(=O)OCC)cc1`, the growth in the assay on T-47D breast was 96.8%; in the assay on BT-549 breast, 92.5%; with MDA-MB-435 melanoma, 105%; in the assay with MCF7 breast, 98.4%; with HCT-116 colon, 86.4%; with HCC-2998 colon it was 100%. Also, the growth in the assay with KM12 colon is 103%.
Consider `COc1ccccc1NC(=O)Nc1ccc(-c2nc3ccccc3o2)cc1`, for which the growth is 68.1% in the assay with T-47D breast; 92.3% in the assay with BT-549 breast; 104% with MDA-MB-435 melanoma; 111% with SW-620 colon; 93.7% in the assay on HCT-116 colon; 106% in the assay with HCC-2998 colon. Also, the growth in the assay on KM12 colon is 105%.
As for `c1ccc([P+](CCCc2n(Cc3ccc4ccccc4c3)c3ccccc3[n+]2Cc2ccc3ccccc3c2)(c2ccccc2)c2ccccc2)cc1`, the growth is 56.9% in the assay on T-47D breast; 68.1% in the assay with BT-549 breast; 25.2% in the assay with MDA-MB-435 melanoma; 73.9% with MCF7 breast; 24.2% in the assay on HCT-116 colon; 32.2% in the assay on KM12 colon.
Consider `O=C(/C=C/C12c3ccccc3C(c3ccccc31)C1C(=O)NC(=O)C12)c1ccccc1` (centres undefined), for which the growth is 51.7% in the assay with T-47D breast; 23.6% in the assay with BT-549 breast; 13.8% with MDA-MB-435 melanoma; 19.1% in the assay with SW-620 colon; 14.3% in the assay on HCT-116 colon; 10.4% in the assay on HCC-2998 colon. Also, in the assay on KM12 colon, the growth is 9.85% (active).
Consider `O=[N+]([O-])c1ccc(-c2cc3c(Nc4ccc(OCc5cccc(Cl)c5)c(Cl)c4)ncnc3s2)cc1`, for which the growth with T-47D breast is 58.9%; in the assay with BT-549 breast, 86.2%; with MDA-MB-435 melanoma it was 74.3%; in the assay with SW-620 colon it was 48.7%; with HCT-116 colon, 52%; in the assay with HCC-2998 colon, 102%. In addition, in the assay with KM12 colon, the growth was 74%.
